Screening data: PubChem BioAssay, National Center for Advancing Translational Sciences (NCATS)
Rows were chosen to be rich in hits. Some 19% of all compounds tested hit in one or more screens of this group.
DT40 TDP1 no CPT: qHTS for Inhibitors of human tyrosyl-DNA phosphodiesterase 1 (TDP1): qHTS in cells in absence of CPT; DT40 Tdp1-/- hTDP1 cells, no CPT, ATP luminescence, 48 h; Potency, µM (series often up to 46.2 µM), hits mostly inhibitors; hit rate 15% among 420,000; further: nearly all actives have a fitted effect of over 55% in size
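Stably hTDP1-transfected Tdp1-null chicken DT40 cells were treated with library compounds minus camptothecin and grown for at least 48 hr at 37 °C, after which cellular ATP was quantified by luminescence.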
ELG1 repair inh: inhibitors of ELG1-dependent DNA repair in HEK293T cells; HEK293T ELG1-luciferase reporter, luminescence, 16 h; DNA damage induced by 5-fluorouridine; Potency, µM (series often up to 46.1 µM), hits mostly inhibitors; hit rate 2.3% among 330,000; AID 504467; further: nearly all actives have a fitted effect of over 55% in size
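Reporter activity after DNA damage by 5-fluorouridine is monitored. Compound-treated cells incubate 16 hr at 37 °C, then ONE-Glo is added for 30 min before luminescence reading.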
HT1080NT lethal: kills 2HG-producing HT-1080-NT fibrosarcoma cells | Potency, µM (titrated, usually from 46.1 µM), most hits filed as cytotoxic | hit rate 1.6% among 360,000 | HT-1080-NT fibrosarcoma viability, CellTiter-Glo ATP luminescence, 48 h | AID 686970;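 further: NT is the 2HG producing partner of a matched IDH1 knockdown line; nearly all actives have a fitted effect of over 55% in size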
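Viability by CellTiter-Glo luminescence after 48 h compound exposure at 37C of HT-1080-NT cells (750/well, RPMI, 5% FBS). % activity scaled between DMSO wells and medium-only wells, then curve-fitted and categorized by curve class.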
DT40 TDP1 CPT: DT40-hTDP1 cell growth loss with CPT. chicken DT40 Tdp1-/-;hTDP1 cells + 20 nM CPT, ATP luminescence, 48 h. Potency, µM (series often up to 46.2 µM), usual class: inhibitors. hit rate 12% among 420,000. AID 686979; further: nearly all actives have a fitted effect of over 55% in size
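Chicken DT40 Tdp1-/- cells stably complemented with human TDP1 were seeded at 400 cells/well in medium containing 20 nM camptothecin, exposed to pin-transferred compounds, and grown at 37 °C for at least 48 hr. Viability was read as ATP luminescence.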
IL-1B inflam inh: inflammasome signaling inhibition, IL-1 beta readout. THP-1 LPS/ATP IL-1B secretion, AlphaLISA, 16 h; stronger effect = lower value. activity change, % at 57.5 µM. hit rate 4.7% among 360,000. AID 743279; in the data active means activity change below about -50%; inconclusive means mostly about -30% to -49%
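Secreted IL-1B measured by AlphaLISA bead assay after 16 h compound exposure of THP-1 cells; compounds (final up to 57.5 uM) added 1 h before LPS (250 ng/mL) and ATP (1.25 mM) stimulation; lower signal means less secretion.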
HT1080 IDH1KD tx: toxicity to HT-1080 IDH1 knockdown cells (counter line) | hit rate 2% among 360,000 | HT-1080 IDH1 knockdown viability, ATP luminescence, 48 h | Potency, µM (top dose mostly 46.1 µM), actives largely listed as cytotoxic
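Using the IDH1-knockdown HT-1080 line run in the same batch and compound series as the NT line, viability after 48 h at 37 °C was determined by CellTiter-Glo luminescence and expressed as % activity.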
Each line names hits and unclear results; the compound was inactive in the other large screens. Unless noted, the call rests on the fitted dose curve; in most records, active means well fitted curve in the direction sought with a large enough effect; inconclusive means small, poorly fitted or top-dose-only effect, or another doubt; inactive means no such curve, though single readings can be large; an effect the other way counts as inactive or inconclusive.

Brc1ccc(C2Nc3cccc4cccc(c34)N2)cc1	DT40 TDP1 CPT inconclusive (no result: ELG1 repair inh)
CCCS(=O)(=O)N1CCN(CC2CC3C=CC2C3)CC1 (stereo not drawn)	DT40 TDP1 no CPT 5.8µM
COc1ccc(N(C(=O)c2ccco2)C(C(=O)NC2CCCC2)c2ccccc2)cc1 (stereo not drawn)	DT40 TDP1 no CPT inconclusive, DT40 TDP1 CPT inconclusive
COc1cccc(CNC(=O)[C@@H]2CCCN2C(=O)[C@H]2CCCCN2)c1	none (no result: ELG1 repair inh)
CCC(CC)C(=O)OCc1cc(=O)n2nc(C3CC3)sc2n1	DT40 TDP1 no CPT inconclusive (no result: ELG1 repair inh, HT1080NT lethal, IL-1B inflam inh, HT1080 IDH1KD tx)
CC(C)N=c1scc(-c2cccs2)n1/N=C/c1ccc(O)c(O)c1O	DT40 TDP1 no CPT 13µM, ELG1 repair inh inconclusive, HT1080NT lethal inconclusive, DT40 TDP1 CPT 13µM, IL-1B inflam inh -82.9, HT1080 IDH1KD tx 16.4µM
O=C(CCN1CCOCC1)N1c2ccccc2Sc2ccc(Cl)cc21	DT40 TDP1 no CPT inconclusive, DT40 TDP1 CPT inconclusive
COc1ccccc1N1CCN(C(=O)C2CCN(S(=O)(=O)c3ccc(F)cc3)CC2)CC1	DT40 TDP1 no CPT inconclusive
CCOc1ccc2nc(N/C(N)=N/C(=S)Nc3ccc(C)c(C)c3)nc(C)c2c1	none
CCN(C(=O)COC(=O)c1cc2c(s1)CCC(C)C2)c1c(N)n(Cc2ccccc2)c(=O)[nH]c1=O (stereo not drawn)	DT40 TDP1 no CPT inconclusive, DT40 TDP1 CPT 16µM (no result: ELG1 repair inh)
OC(c1ccc(Cl)c(Cl)c1)c1ncc(-c2ccc(C(F)(F)F)cc2)[nH]1 (stereo not drawn)	DT40 TDP1 no CPT 16.4µM, HT1080NT lethal inconclusive, DT40 TDP1 CPT inconclusive, IL-1B inflam inh inconclusive, HT1080 IDH1KD tx inconclusive (no result: ELG1 repair inh)
O=C1NC(c2ccc(Br)cc2)Nc2ccccc21 (stereo not drawn)	DT40 TDP1 no CPT 3.7µM, ELG1 repair inh inconclusive, HT1080NT lethal 5.8µM, DT40 TDP1 CPT 6.5µM, HT1080 IDH1KD tx 12µM
COc1cc(OC)nc(C(NC(=O)C2CCN(Cc3c[nH]c4ccccc34)CC2)c2ccc(Cl)cc2)n1 (stereo not drawn)	DT40 TDP1 no CPT 18µM, HT1080NT lethal 5.8µM, DT40 TDP1 CPT inconclusive, IL-1B inflam inh -61 (no result: ELG1 repair inh)
COc1cc2ccccc2cc1C(=O)Nc1ccc(Cc2ccncc2)cc1	DT40 TDP1 no CPT 26µM, DT40 TDP1 CPT 18µM, IL-1B inflam inh -72, HT1080 IDH1KD tx inconclusive
NC(=O)CC(NC(=O)c1ccccc1)c1ccc(N2CCC(Br)CC2)c([N+](=O)[O-])c1 (stereo not drawn)	DT40 TDP1 no CPT 10µM, ELG1 repair inh inconclusive, DT40 TDP1 CPT 18µM
CCN1C(=O)/C(=C\c2cn(CCC#N)nc2-c2ccc(F)cc2)SC1=S	ELG1 repair inh 15µM, DT40 TDP1 CPT inconclusive
Cc1cnn(Cc2cccnc2)c1N	none
COc1cccc(Nc2ncc3nc(CCc4ccccc4)c(=O)n(Cc4cccs4)c3n2)c1	none (no result: ELG1 repair inh, HT1080NT lethal, IL-1B inflam inh, HT1080 IDH1KD tx)
Cc1cc(N2CCN(c3ccccc3)CC2)nc2ccccc12	none
Cc1cccc(-n2c(O)c(C=Nc3cccc(O)c3)c3ccccc3c2=O)n1	DT40 TDP1 no CPT inconclusive, ELG1 repair inh inconclusive, DT40 TDP1 CPT 21µM
CN(C)c1ccc(CNC(=O)c2cnc3sc(N4CCCCCC4)nn3c2=O)cc1	DT40 TDP1 no CPT inconclusive (no result: ELG1 repair inh, HT1080NT lethal, IL-1B inflam inh, HT1080 IDH1KD tx)
COc1cc(OC)cc(C(=O)NC(C)CNc2ccc(Cl)cc2[N+](=O)[O-])c1 (stereo not drawn)	DT40 TDP1 no CPT 8.2µM, ELG1 repair inh inconclusive, DT40 TDP1 CPT inconclusive
COc1ccccc1-c1cccc([C@@H]2C[C@H]3[C@H](CON3C)CN2C)c1	none (no result: ELG1 repair inh)
CCOc1ncccc1C(=O)Nc1cc2c(cc1Br)OCCO2	DT40 TDP1 no CPT 12µM, DT40 TDP1 CPT 21µM, HT1080 IDH1KD tx inconclusive
